Reference: the supplement of paper PMC8291772
± gives the standard error. Over roughly 1,300 sequences, “fluorescence a.u.” has its median near 38; the highest 2% begin near 280. Shown is part of a subset that was picked to be rich in the highest values.

target: terminal deoxynucleotidyl transferase (calf thymus) (UniProt P06526); assay: TdT poly-dT extension signal (Cy3 hybridisation fluorescence, uncapped minus capped) (fluorescence a.u.); higher = more efficient initiation of TdT extension; details: initiator chemistry: L-DNA (mirror-image), free 5'-OH (3'-tethered via HEG linker)
Sequence (P06526 whole entry): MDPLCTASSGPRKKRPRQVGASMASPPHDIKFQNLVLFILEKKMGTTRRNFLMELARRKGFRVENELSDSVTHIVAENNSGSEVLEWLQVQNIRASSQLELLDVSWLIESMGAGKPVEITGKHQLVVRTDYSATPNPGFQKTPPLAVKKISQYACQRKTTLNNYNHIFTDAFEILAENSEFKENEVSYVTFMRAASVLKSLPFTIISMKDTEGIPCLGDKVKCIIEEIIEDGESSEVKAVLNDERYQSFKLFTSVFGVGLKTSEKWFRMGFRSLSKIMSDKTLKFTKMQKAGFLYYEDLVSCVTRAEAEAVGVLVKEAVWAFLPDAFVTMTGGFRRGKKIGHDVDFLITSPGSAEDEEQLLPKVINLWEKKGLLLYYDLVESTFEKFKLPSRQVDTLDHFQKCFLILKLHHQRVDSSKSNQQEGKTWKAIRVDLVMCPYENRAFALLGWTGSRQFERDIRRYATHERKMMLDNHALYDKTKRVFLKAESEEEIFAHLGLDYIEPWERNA
Protocol: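 All mono- to pentamer D-DNA or L-DNA initiators were made by forward (3'->5') photolithographic in situ synthesis on glass on a hexaethylene glycol linker, leaving a free 5'-OH. Each was made in uncapped and DMTr-dT-capped versions, about 11 replicates each. Arrays were extended with calf thymus TdT (0.2 U/uL), 100 uM dTTP and 0.25 mM CoCl2 for 120 min at 37 C, hybridised with an rA18-Cy3 probe and scanned at 532 nm. The value is the mean uncapped minus the mean capped signal. IDs read 5'->3'. L-DNA is mirror-image; D-DNA 5'-OH initiators were below LOD (no extension).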

Row | Sequence | TdT poly-dT extension signal
1 | CCGGG | 82.9 ± 7.7
2 | TTATC | 325 ± 29
3 | CTAGT | 157 ± 12
4 | TTTC | 280 ± 19
5 | TTTCA | 281 ± 27
6 | GTAT | 140 ± 12
7 | GTTAC | 130 ± 11
8 | ATCAC | 188 ± 16
9 | GTGAC | 144 ± 9
10 | ACTTT | 70.7 ± 5.3
11 | ATTGG | 180 ± 13
12 | TTATT | 381 ± 16
13 | GTCTG | 128 ± 7.3
14 | CTATA | 170 ± 13
15 | GTAGG | 181 ± 10
16 | TACTG | 153 ± 14
17 | TTACA | 344 ± 20
18 | GTGAA | 142 ± 17
19 | ATTGT | 167 ± 9.2
20 | GTTTT | 125 ± 8.3
21 | CTTGC | 107 ± 7.2
22 | GTAAA | 239 ± 15
23 | CTATC | 168 ± 13
24 | TTATG | 340 ± 26
25 | TGTA | 126 ± 10
26 | TATCA | 160 ± 12

Row | Sequence | TdT poly-dT extension signal
27 | TTTGC | 271 ± 19
28 | TTAAA | 563 ± 39
29 | TTGGA | 284 ± 17
30 | CAGAG | 71.3 ± 6.3
31 | CTAAC | 201 ± 14
32 | GTCTT | 128 ± 8
33 | TTGAT | 314 ± 27
34 | GACCT | 77.6 ± 11
35 | TTCCT | 286 ± 28
36 | AATG | 74.3 ± 5.6
37 | ATAAG | 229 ± 14
38 | AAAGC | 67 ± 7.7
39 | GTATT | 158 ± 10
40 | CTCG | 124 ± 17
41 | ATTAT | 152 ± 14
42 | CTCTA | 130 ± 12
43 | GTAGA | 191 ± 19
44 | TTAGA | 396 ± 35
45 | GTCAG | 161 ± 18
46 | GTAGT | 130 ± 11
47 | TTGAC | 338 ± 26
48 | ATGGC | 127 ± 8.4
49 | GTCCT | 117 ± 9.6
50 | TCGAT | 152 ± 12
51 | TTCA | 275 ± 22
52 | AGCAA | 61.2 ± 5.3

Row | Sequence | TdT poly-dT extension signal
53 | AGTGA | 57.2 ± 5.7
54 | CTAAA | 224 ± 15
55 | ACCAT | 97.4 ± 8.9
56 | TTAAC | 377 ± 27
57 | ACCCG | 76.1 ± 6.5
58 | CTAGC | 134 ± 8.7
59 | TTAGC | 308 ± 15
60 | TTGA | 270 ± 19
61 | TTTTT | 282 ± 18
62 | CCTA | 84.4 ± 13
63 | GTACA | 152 ± 8.5
64 | AATA | 106 ± 9.7
65 | AGTA | 44.2 ± 4.4
66 | ATCGA | 206 ± 17
67 | TCTGA | 172 ± 12
68 | AGTGT | 44.6 ± 5.9
69 | TGCGA | 157 ± 7.9
70 | TTTA | 271 ± 29
71 | ATGAA | 175 ± 12
72 | TTGT | 258 ± 19
73 | TTCAC | 371 ± 39
74 | TCCG | 221 ± 19
75 | TTTCC | 270 ± 21
76 | TTCGC | 323 ± 18
77 | TATCC | 138 ± 13
78 | TTGGG | 335 ± 18

Row | Sequence | TdT poly-dT extension signal
79 | GGCGC | 77.7 ± 6.3
80 | GAGGT | 55.2 ± 5.3
81 | GAGTT | 40.6 ± 5.8
82 | CTTAA | 181 ± 12
83 | ATACA | 204 ± 18
84 | TTAGG | 444 ± 29
85 | CTTAT | 106 ± 7.6
86 | AATTG | 77.2 ± 7
87 | TTTAC | 344 ± 22
88 | CTTCA | 130 ± 11
89 | TTCGA | 367 ± 21
90 | ACAGT | 65.8 ± 8.1
91 | CTCGT | 115 ± 9
92 | TCGAA | 187 ± 8.6
93 | TTAGT | 368 ± 28
94 | ATGCT | 116 ± 7.5
95 | AACTT | 58.3 ± 8.9
96 | GACGC | 93 ± 9.5
97 | CATGG | 80 ± 9.5
98 | CTCGC | 146 ± 15
99 | TTGAA | 339 ± 42
100 | ACTCA | 79.4 ± 8.6
101 | TACGA | 194 ± 14
102 | ATTAG | 195 ± 19
103 | TGCC | 126 ± 14
104 | ATAGC | 182 ± 14

Row | Sequence | TdT poly-dT extension signal
105 | TTAAG | 495 ± 38
106 | CCAAG | 120 ± 9.5
107 | TCTC | 128 ± 17
108 | CTCAG | 173 ± 11
109 | CTGAG | 130 ± 11
110 | CCTAA | 98.7 ± 6
111 | TTCTG | 320 ± 24
112 | CGCGA | 66.2 ± 6
113 | GCGGC | 73.3 ± 6.8
114 | GTGGG | 172 ± 9.4
115 | TTCAG | 356 ± 32
116 | ATAGG | 198 ± 12
117 | GTGTT | 100 ± 8.2
118 | CTAAG | 215 ± 13
119 | TAGGA | 123 ± 9.3
120 | CTCAT | 130 ± 12
121 | CAGTG | 49.3 ± 7.1
122 | ATAAT | 246 ± 19
123 | CGACA | 68.1 ± 4.9
124 | GCACG | 87 ± 5.5
125 | GTAG | 159 ± 11
126 | TTCTA | 312 ± 31
127 | TTAG | 308 ± 27
128 | TTTAA | 392 ± 18
129 | ATCAA | 236 ± 13
130 | TAAAC | 191 ± 19
